From publication PMC5540273 (PLoS ONE, 2017)
Read-outs that look alike come from different tables or passages of the source.

Legend:
ZAK = details: concentration: 1 μM, replicates: in singlicate; n = 1
ZAP70 = details: concentration: 1 μM, replicates: in singlicate; n = 1
p38-alpha = test system: T1, p38-alpha; details: n = 1
T1 construct: gene MAPK14

p38-beta = test system: T2, p38-beta; details: concentration: 1 μM, replicates: in singlicate; n = 1
T2 construct: gene MAPK11

p38-delta = details: concentration: 1 μM, replicates: in singlicate; n = 1
p38-gamma = test system: T3, p38-gamma; details: concentration: 1 μM, replicates: in singlicate; n = 1
T3 construct: gene MAPK12

[1] = concentration: 1 μM, replicates: in singlicate
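Also: KINOMEscan kinase panel screen.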

| Compound | %Inh (ZAK) [%] | %Inh (ZAP70) [%] | %Inh (p38-alpha; [1]) [%] | %Inh (p38-beta) [%] | %Inh (p38-delta) [%] | %Inh (p38-gamma) [%] | %Inh (p38-alpha; 1 µM) [%] |
| --- | --- | --- | --- | --- | --- | --- | --- |
| Cl.c1ccc(-c2ccc3c(Nc4ccc5[nH]ncc5c4)ccnc3c2)nc1 [GW440137] | 71 | 24 | 8 | 0 | 38 | 14 |  |
| COc1cccc(-c2ccc3c(NC(=O)C4CC4)n[nH]c3n2)c1 [SB-710903] | 0 | 48 | 23 | 0 | 40 | 0 |  |
| COC(=O)Nc1nc2ccc(Oc3ccc(NC(=O)Nc4cc(C(F)(F)F)ccc4F)cc3)cc2n1C.Cl [GW692089] | 87 | 0 | 57 | 16 | 0 | 44 |  |
| Cc1occc1-c1ncc(OC[C@@H](N)Cc2c[nH]c3ccccc23)cc1-c1ccc2[nH]nc(C)c2c1.O=C(O)C(F)(F)F [GSK682037] | 0 | 0 | 89 | 36 | 73 | 72 |  |
| CNC(=O)c1ccccc1Nc1nc(Nc2ccc(N3CCOCC3)cc2)ncc1Cl.Cl [GSK1576028] | 13 | 6 | 8 | 2 | 0 | 13 |  |
| COc1cc(Nc2nccc(N3CCC(NC(=O)c4cc5ccccc5s4)C3)n2)cc(OC)c1OC (stereo not drawn) [GSK1379760] | 0 | 0 | 3 | 2 | 15 | 26 |  |
| O=C(Nc1ccccc1F)NC1CCN(c2ccnc(Nc3ccc(F)cc3)n2)CC1 [GSK1379800] | 30 | 47 | 32 | 0 | 45 | 0 |  |
| O=C(NC1CCN(c2ccnc(Nc3ccc(F)cc3)n2)C1)c1cc2ccccc2s1 (stereo not drawn) [GSK1379716] | 20 | 0 | 7 | 0 | 45 | 67 |  |
| COc1cccc(NC(=O)NC2CCN(c3ccnc(Nc4cc(OC)c(OC)c(OC)c4)n3)C2)c1 (stereo not drawn) [GSK1379763] | 0 | 0 | 24 | 0 | 8 | 4 |  |
| COc1cccc(C(=O)Nc2cccc(Oc3ccc4nc(NC(=O)C5CC5)cn4n3)c2)c1 | 62 | 0 | 15 | 16 | 32 | 39 |  |
| COCCOCCOc1cc2ncc3c4ccc(C#N)cc4[nH]c3c2cc1OC | 33 | 0 | 1 | 0 | 0 | 23 |  |
| O=C(Nc1n[nH]c2cc(-c3ccoc3)ccc12)C1CC1 [SB-738481] | 15 | 0 | 0 | 0 | 0 | 1 |  |
| O=C(Nc1cccc(-c2nn3ccccc3c2-c2ccnc(Nc3cccc(F)c3)n2)c1)c1c(F)ccc(F)c1Cl [GSK357952] | 85 | 0 | 0 | 26 | 36 | 0 |  |
| Cc1cccc(Nc2nc(N[C@H]3CCNC3)ncc2C(N)=O)c1.Cl [GSK2197149] | 0 | 0 | 0 | 0 | 19 | 0 |  |
| COc1cc(Nc2nccc(N3CCC(NC(=O)Nc4cccc(C(C)=O)c4)C3)n2)cc(OC)c1OC (stereo not drawn) [GSK1379753] | 0 | 12 | 0 | 0 | 41 | 0 |  |
| COc1cc(Nc2ncc3c(C)nc(-c4cc5ccccc5[nH]4)n3n2)cc(OC)c1OC [GW869516] | 0 | 0 | 9 | 2 | 0 | 16 |  |
| CCc1ccc(-c2ccc3c(c2)-c2c(cnn2C)S(=O)(=O)N3C)cc1 | 3 | 0 | 9 | 4 | 23 | 14 |  |
| COc1ccc(CNC(=O)NC2CCN(c3ccnc(Nc4ccc(F)cc4)n3)CC2)cc1 [GSK1379788] | 0 | 4 | 19 | 0 | 29 | 0 |  |
| Nc1n[nH]c2cnc(-c3ccccc3)cc12 [SB-642124] | 16 | 0 | 0 | 0 | 28 | 0 |  |

| Compound | %Inh (ZAK) [%] | %Inh (ZAP70) [%] | %Inh (p38-alpha; [1]) [%] | %Inh (p38-beta) [%] | %Inh (p38-delta) [%] | %Inh (p38-gamma) [%] | %Inh (p38-alpha; 1 µM) [%] |
| --- | --- | --- | --- | --- | --- | --- | --- |
| Cl.Cl.NCC(C(=O)Nc1cc(Br)c(-c2ccnc3[nH]ccc23)s1)c1ccccc1 (stereo not drawn) [GSK1269851] | 0 | 0 | 0 | 40 | 17 | 0 |  |
| Cn1cc(-c2ccc3c(c2)CCN3C(=O)Cc2cccc(F)c2)c2c(N)ncnc21 [GSK2603358] | 0 | 55 | 0 | 0 | 52 | 19 |  |
| Nc1ncc(-c2cccnc2)c2scc(-c3ccc4c(c3)CCN4C(=O)Cc3ccccc3)c12 [GSK683281] | 9 | 0 | 4 | 0 | 71 | 0 |  |
| Nc1ncnc2c1nc(-c1ccccc1)n2-c1ccccc1 [SKF-97293] | 16 | 12 | 12 | 4 | 0 | 26 |  |
| Cl.Cl.NCC(NCc1ccc(-c2ccnc3[nH]ccc23)s1)c1ccccc1 (stereo not drawn) [GSK1321565] | 15 | 0 | 27 | 0 | 3 | 0 |  |
| Cn1cc(-c2ccc3c(c2)CCN3C(=O)Cc2cccc(Cl)c2)c2c(N)ncnc21 [GSK2606590] | 0 | 0 | 0 | 0 | 57 | 29 |  |
| O=C(Nc1cccc(-c2nn3ccccc3c2-c2ccnc(Nc3cccc(C(F)(F)F)c3)n2)c1)c1c(F)cccc1F [GSK292658] | 80 | 0 | 17 | 32 | 24 | 0 |  |
| O=C(Nc1n[nH]c2nc(-c3ccc(O)cc3)ccc12)C1CC1 [SB-710363] | 23 | 0 | 0 | 11 | 0 | 20 |  |
| Clc1ccc(-c2nn3ncccc3c2-c2ccnc(Nc3ccc4c(c3)OCCO4)n2)cc1 [GW829116] | 9 | 0 | 99.7 | 83 | 13 | 0 |  |
| Cn1cc(-c2[nH]c3cc(NC(=O)[C@H](N)C4CCCCC4)cc4c3c2C=NNC4=O)cn1 | 0 | 17 | 0 | 0 | 0 | 7 |  |
| CN1CCN(CCCNc2nccc(-c3c(-c4ccc(F)cc4)nn4cc(C(F)(F)F)ccc34)n2)CC1 [GW621581] | 17 | 0 | 99.8 | 39 | 12 | 18 |  |
| Fc1ccc(-c2ncn(C3CCNCC3)c2-c2ccnc(Oc3ccc(-c4ccccc4)cc3)n2)cc1 [SB-245391] | 17 | 24 |  | 60 | 0 | 26 | 96 |
| C[C@@H](Oc1cc(-n2cnc3cc(-c4ccnc(NCCS(C)(=O)=O)c4)ccc32)sc1C(N)=O)c1ccccc1Cl [GSK907232] | 27 | 0 | 0 | 14 | 29 | 0 |  |
| CC(=O)Nc1nc2cnc(Nc3cc(NC(=O)c4cccc(C5(C#N)CC5)c4Cl)ccc3C)nc2s1 | 17 | 0 | 86 | 19 | 17 | 0 |  |
| c1ccc(Oc2ccc(Nc3ccnc4cc(-c5ccc(CNCCN6CCOCC6)o5)ccc34)cc2)nc1 [GW567145] | 77 | 0 | 20 | 0 | 0 | 0 |  |
| c1ccc(-c2cnc3nccnn23)cc1 [AH20685] | 0 | 0 | 0 | 0 | 20 | 0 |  |
| CSc1cccc2c(-c3ccncn3)c(-c3ccc(F)cc3)nn12 [GW514786] | 0 | 8 | 98 | 29 | 38 | 2 |  |
| COc1cc(Nc2nccc(-c3c(-c4cccc(NC(=O)c5c(F)cccc5F)c4)nn4ncccc34)n2)cc(OC)c1OC [GSK327238] | 97.2 | 0 | 99.9 | 100 | 52 | 21 |  |
